Screening results deposited in PubChem BioAssay by The Scripps Research Institute Molecular Screening Center.
Hits are enriched below; roughly 1.1% of the tested compounds scored in any of these assays.
HTR5A inv ctr = HTR5A inverse agonism, opioid heterodimer counter-screen | P47898 | HTR5A cell line, luminescence | inhibition, % at 9.3 µM | hit rate 0.083% among 340,000 | AID 504634; in the data active = inhibition mostly above about 23%, no sharp cut-off; inactive = mostly below about 18%;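 also: 0% = cells with DMSO and 100% = no-cell wells with DMSO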
Target sequence (P47898 whole entry, looked up): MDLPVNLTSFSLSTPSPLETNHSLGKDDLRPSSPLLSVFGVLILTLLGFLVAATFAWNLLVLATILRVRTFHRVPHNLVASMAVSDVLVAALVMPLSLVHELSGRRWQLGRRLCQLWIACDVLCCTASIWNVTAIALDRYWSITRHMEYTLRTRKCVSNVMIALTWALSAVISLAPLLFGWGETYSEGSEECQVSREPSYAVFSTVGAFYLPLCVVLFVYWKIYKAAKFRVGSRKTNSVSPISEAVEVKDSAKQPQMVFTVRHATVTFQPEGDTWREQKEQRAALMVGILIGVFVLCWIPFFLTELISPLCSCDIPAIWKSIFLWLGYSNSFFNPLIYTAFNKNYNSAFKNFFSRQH
OPRM1-OPRD1 inv = inverse agonist of human OPRM1-OPRD1 heterodimerization | inhibition, % at 9.3 µM | cell-based MOR-DOR heterodimer luminescence, inverse agonism | hit rate 0.21% among 340,000 | P35372+P41143; in the data active = inhibition above about 22%, passing the limit was not always enough;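 also: 0% = cells with DMSO and 100% = wells without cells with DMSO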
MOR-DOR ag = OPRM1-OPRD1 heterodimerization agonism. hit rate 0.3% among 340,000. activation, % at 9.3 µM. P35372+P41143. cells, luminescence;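 also: 0% = vehicle-treated cells and 100% = reference agonist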
HTR5A ag ctr = activates human HTR5A in OPRM1-OPRD1 agonist counter-screen | HTR5A agonist assay, luminescence, cell-based | hit rate 0.61% among 340,000 | activation, % at 9.3 µM | AID 504692; in the data active = activation mostly above about 9.5%, no sharp cut-off; inactive = mostly below about 7.6%;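 also: 0% = cells with vehicle only and 100% = reference agonist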
OPRM1-D1 ag cf = OPRM1-OPRD1 heterodimer agonism, confirmation. shares compounds with MOR-DOR ag. activation, % at 9.3 µM. cells, MOR-DOR heterodimerization, luminescence complementation. AID 504904. hit rate 45% among 830;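 also: 0% = vehicle-treated cells and 100% = reference agonist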
HTR5A ag counter = activates human HTR5A in OPRM1-OPRD1 agonist counter-screen. shares compounds with MOR-DOR ag. HTR5A agonist counterscreen, cell luminescence. activation, % at 9.3 µM. hit rate 8% among 830; in the data active = activation above about 17%;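 also: 0% = vehicle-treated cells and 100% = reference agonist response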
Active calls of the source: *; i = inactive; ! = not confirmed by another sample. Rule as the data show it, unless noted: active = activation above about 18%; inactive = the rest.

SMILES	HTR5A inv ctr	OPRM1-OPRD1 inv	MOR-DOR ag	HTR5A ag ctr	others
C[C@]12CC[C@H](O)C[C@H]1CC[C@@H]1[C@@H]2CC[C@]2(C)[C@@H](C3=CC(=O)OC3)CC[C@]12O	-74	-395	71*	37*
N=c1c[n+](CC23CC4CC(CC(C4)C2)C3)[n-]o1	-4	-109	24*	4	OPRM1-D1 ag cf=36*;HTR5A ag counter=2
FC(F)(F)c1ccccc1N1CC1c1ccncc1 (stereo not drawn)	-7	4	-1	2
CC(=O)O[C@H]1[C@H]2O[C@]23[C@@H]2CC[C@]4(O)C[C@@H](O)CC[C@]4(C)C2CC[C@]3(C)[C@H]1c1ccc(=O)oc1 (stereo partly drawn)	-111	-406	75*	33*	OPRM1-D1 ag cf=301*;HTR5A ag counter=2
CC1=CC2OC3CC4OC(=O)C=CC=CC(C(C)O)OCC(O)C5(C)OC5C(=O)OCC2(CC1O)C4(C)C31CO1 (stereo not drawn)	0	26	-6	0
CC1(C)CN=C(Nc2ccccc2C(F)(F)F)S1	0	14	-2	11*
CCOP(=O)(/C=C(\Cl)c1ccccc1)C(O)c1ccc(F)cc1 (stereo not drawn)	1	9	-2	0
CC(C)=CCN1CC[C@@]2(C)c3cc(O)ccc3CC1C2C (stereo partly drawn)	16	15	-4	-7
CC(=O)OC1C2CCCC1C(N1CCCC1)CC2 (stereo not drawn)	1	12	-3	13*!
CC(=O)OC(C)(C)/C=C/C(=O)[C@](C)(O)C1[C@H](O)C[C@@]2(C)C3CC=C4C(C[C@H](O)C(=O)C4(C)C)[C@]3(C)C(=O)C[C@]12C (stereo partly drawn)	-31	3	-1	7
CNc1cc(Cl)c2nonc2c1[N+](=O)[O-]	16	33*	-6	-5
COC(=O)C1=C(c2ccc3ccccc3c2)C[C@@H]2CC[C@H]1N2C(=O)NC1CC1	-27	8	-1	16
CCOC(=O)C1(c2ccccc2)CCN(CCC(C#N)(c2ccccc2)c2ccccc2)CC1	-25	i	288*	7	OPRM1-D1 ag cf=0;HTR5A ag counter=4
O=C1CCCN1CC#CCN1CCCC1	-2	6	-1	1
O=C1C(=O)c2ccccc2-c2ccccc21	-44	-222	40*	9	OPRM1-D1 ag cf=15;HTR5A ag counter=4
FC(F)(F)c1ccccc1NC1=NCCCS1	11	1	0	-4
C=C[C@@H]1C2=CCOC(=O)C2=CO[C@H]1O[C@@H]1O[C@H](CO)[C@@H](O)[C@H](O)[C@H]1O	-8	10	-2	-1
CC1[C@H]2Cc3ccc(O)cc3[C@]1(C)CCN2C (stereo partly drawn)	-2	-179	44*	1	OPRM1-D1 ag cf=42*;HTR5A ag counter=1
O=c1c2ccccc2nc(/C=C/c2ccccc2F)n1-c1ccccc1O	3	-150	29*	-1
COc1ccc2c(c1)C(NC(C)=O)CCc1cc(OC)c(OC)c(OC)c1-2 (stereo not drawn)	-25	0	0	6
CN1CCCC(C(=O)c2ccc(Cl)cc2)C1 (stereo not drawn)	2	-108	21*	-1	OPRM1-D1 ag cf=0;HTR5A ag counter=-3
CCN(CC)c1ccc(/C=N/c2sc3c(c2C#N)C2CCN3CC2)c(O)c1	11	42*	-8	-3
COc1cc(/C=C2\C[C@H]3[C@@H]4CC=C5C[C@@H](N6CCCC6)CC[C@]5(C)[C@H]4CC[C@]3(C)[C@H]2O)cc(OC)c1OC	-10	9	-2	3
CCn1c(C)c(C(=O)Nc2ccc(OC)cc2)c2cc(OC)ccc21	2	10	-2	0
CCN(CCCl)c1cc(CN(C)C)cc(NC(=O)c2ccc(C(=O)Nc3cc(CN(C)C)cc(N(CC)CCCl)c3)cc2)c1	0	17	-3	0
SMILES	HTR5A inv ctr	OPRM1-OPRD1 inv	MOR-DOR ag	HTR5A ag ctr	others
CC12CCC(O)CC1CCC1C2CCC2(C)C(C3=CC(=O)OC3)C(O)CC12O (stereo not drawn)	-128	-304	69*	33*
CCOC(=O)C1(c2ccccc2)CCN(CCC(=O)Nc2cccc(Br)c2)CC1	8	-313	49*	13	OPRM1-D1 ag cf=57*;HTR5A ag counter=-1
CN(C)S(=O)(=O)c1cc(NC(=O)COC(=O)Cc2ccccc2)ccc1Cl	-19	12	-2	-4
Cc1cc([N+](=O)[O-])c(Cl)cc1NC(=O)C(C)C	5	-1	0	-3
c1ccc2c(CCNC3=NCCC3)c[nH]c2c1	-44	14	-2	11*
Cc1cc(NC(=O)COC(=O)c2c(C)nn(Cc3ccccc3)c2C)no1	-5	-2	0	12*
